# An excerpt weighted towards active compounds, which were near 3.9% of everything screened.
# HGIII-sPLA2 inh – human group III sPLA2 inhibitors, primary screen, biochemical, QFRET, BODIPY PC-A2 liposome substrate | QFRET BODIPY PC-A2 liposome hydrolysis, fluorescence | Group 3 secretory phospholipase A2 (Homo sapiens), Q9NZ20 | 0.56% of 370,000 active | inhibition, % at 12.2 µM;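 active means inhibition above mean plus 3 SD of compounds lying within the high and low control bounds, cut at about 19% in these data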
# Target sequence (Q9NZ20 whole entry, looked up): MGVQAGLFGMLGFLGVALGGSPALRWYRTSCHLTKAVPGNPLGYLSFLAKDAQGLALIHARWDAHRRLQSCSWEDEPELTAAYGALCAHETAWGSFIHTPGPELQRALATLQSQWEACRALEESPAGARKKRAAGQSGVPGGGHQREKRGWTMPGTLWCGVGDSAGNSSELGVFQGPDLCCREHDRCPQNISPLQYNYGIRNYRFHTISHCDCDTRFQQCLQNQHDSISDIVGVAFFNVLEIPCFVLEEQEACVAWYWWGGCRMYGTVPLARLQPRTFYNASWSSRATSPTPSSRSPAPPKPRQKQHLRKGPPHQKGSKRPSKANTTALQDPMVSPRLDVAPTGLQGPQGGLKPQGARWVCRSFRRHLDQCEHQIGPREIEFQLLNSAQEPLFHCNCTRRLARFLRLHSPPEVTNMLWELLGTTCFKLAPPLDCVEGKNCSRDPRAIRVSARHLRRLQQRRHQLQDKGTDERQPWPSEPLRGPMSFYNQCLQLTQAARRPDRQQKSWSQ
# AHR activator – AHR activators, primary screen, cell-based, luminescence, luciferase reporter, human; AHR-responsive luciferase reporter cells; 2.5% of 320,000 active; activation, % at 5 µM; in the data active means activation above about 47%
# CR mimetic SO – reduction of superoxide in aged yeast, primary screen, HTS. S. cerevisiae aged cells, superoxide DHE fluorescence; active compounds read low. 0.18% of 330,000 active. superoxide response (% of plate mean), % at 10 µM. AID 2690, 2010;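 active means superoxide response under a set limit, about three screen SD below normal, cut at about 65% in these data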;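 further: yeast aged for seven days with compound at 30 °C before DHE staining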
# PLC-beta3 inh – human PLC-beta3 inhibitors, primary screen, biochemical, fluorescence | Purified PLC-beta3, fluorogenic substrate | inhibition, % at 12.2 µM | 0.18% of 370,000 active; in the data active means inhibition above about 11%
# HIF act – HIF pathway transcriptional activators, primary screen, cell-based, U2OS HRE-luciferase, luminescence; U2OS HRE-luciferase reporter; normalized: DMSO 0%, desferrioxamine 100%; activation, % at 7.5 µM (by protocol); 0.32% of 300,000 active;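 active means mean activation of at least 10% of the iron chelator positive control signal, with at least half of replicates also reaching 10%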
# PLC-gamma1 inh – PLC-gamma1 enzyme inhibitors, primary screen, biochemical, fluorescence, purified enzyme. 1-phosphatidylinositol 4,5-bisphosphate phosphodiesterase gamma-1 (Homo sapiens), P19174. fluorogenic substrate. inhibition, % at 12.2 µM. 0.84% of 370,000 active. AID 720700, 2013; in the data active means inhibition above about 9.5%
# AHR act cf – AHR activators, confirmation, cell-based, luminescence, luciferase reporter, human; human cells, AHR-responsive luciferase reporter; 87% of 2,300 active; activation, % at 9 µM; AID 2845, 2010; shares compounds with AHR activator; in the data active means activation above about 49%;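 further: HepG2 hepatoma cells carrying a DRE-driven firefly luciferase reporter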
# PXR counter – human PXR activators, counter-screen for AHR activator project, cell-based, luciferase luminescence; shares compounds with AHR activator; cell-based PXR reporter; activation, % at 11.6 µM; 88% of 2,300 active; in the data active means activation above about 11%;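 further: human hepatoma DPX-2 cells expressing full-length human PXR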
# A number is an active result; 0 = inactive; - = not tested or not shown.
SMILES,HGIII-sPLA2 inh,AHR activator,CR mimetic SO,PLC-beta3 inh,HIF act,PLC-gamma1 inh,AHR act cf,PXR counter
COc1cc(/C=N/NC(=O)c2cccnc2)cc2c1OCO2,0,88,0,0,0,0,78,-
Cc1cc(C)cc(NC(=O)NC(C)C2CCCO2)c1 (stereo not given),0,0,0,0,0,0,-,-
O=C(C[n+]1cccc(O)c1)NCc1ccc(Cl)cc1,0,0,0,0,0,0,-,-
C=CCOC(=O)N[C@H](c1ccc(-c2ccccc2)cc1)[C@H](C)/C=C/CC(=O)OC,0,-,-,0,-,0,-,-
COc1ccc(NC(=O)c2ccc3[nH]c(=O)c(=O)[nH]c3c2)c(OC)c1,0,0,0,0,0,0,-,-
CCc1noc(C)c1C(=O)N(C)CC(=O)Nc1ccc(F)c(F)c1F,0,0,0,0,0,0,-,-
CCCCC(=O)Nc1ccc(C(=O)c2ccccc2)cc1,0,0,0,0,0,0,-,-
Cc1cccc([N+](=O)[O-])c1NC(=O)CSc1nnc2ccccn12,0,0,0,0,-,0,-,-
COc1ccc(NC(=O)c2sc(NC(=O)C3CC3)nc2C)cc1,0,0,0,0,0,0,-,-
Cn1c(=O)c(=O)n(C)c2cc(S(=O)(=O)N3CCN(Cc4ccc(F)cc4)CC3)ccc21,0,-,-,0,-,0,-,-
CCc1cccc2sc(NC(=O)C3CC3)nc12,0,91.0,0,0,0,0,118.6,12.9
CCCN(CCC)CCNC(=O)c1cc2c(=O)n(C)c3ccccc3c2n1C,0,98,0,0,0,0,91,42
O=C(Nc1cccc(Cl)c1)N1CCc2ccccc2C1,0,114.0,0,0,0,0,118.1,29.8
CC(C)CSC1=NSC2=NC(=O)/C(=C\c3coc4ccccc4c3=O)C(=N)N12,0,81,0,0,0,0,0,18
CCOC(=O)[C@]12CCCC=C1N(Cc1ccc(Cl)cc1Cl)C(=O)[C@H](CC(=O)N1CCN(C(=O)C3CC3)CC1)C2,0,-,-,0,-,0,-,-
CC(C)(C)c1ccc(C(=O)Nc2nnc(Cc3c[nH]c4ccccc34)s2)cc1,0,90.0,0,0,0,0,87.7,13.7
CCCCCOc1ccc(CN2CCOCC2)cc1Cl,0,0,0,0,0,0,-,-
CC(=O)Nc1cccc2c1C(=O)N(c1ccc(C)cc1)C2=O,0,99,0,0,0,0,99,-
CCn1c(=O)cc(N2CCN(c3cccc(C(F)(F)F)c3)CC2)[nH]c1=O,0,-,-,0,-,0,-,-
CC(=O)Nc1c(C(=O)Nc2ccc3c(c2)OCO3)oc2ccccc12,0,113.1,0,0,0,0,146.7,35.1
O=C(Nc1nc2c(s1)COc1ccccc1-2)c1cccs1,0,129,0,0,0,0,129,16
O=C(O)c1ccccc1-c1cc2ccccc2[nH]1,0,0,0,0,0,0,-,-
CCOC(=O)c1c(S(=O)(=O)NCc2cccs2)c(C)n(C)c1C,0,0,0,0,0,0,-,-
O=C(CCC(=O)OCc1cccc([N+](=O)[O-])c1)Nc1ccc(F)cc1,0,0,0,0,0,0,-,-
CC(C)Cn1c(/C=C/c2ccccc2)nc2ccccc21,0,84,0,0,0,0,119,68
SMILES,HGIII-sPLA2 inh,AHR activator,CR mimetic SO,PLC-beta3 inh,HIF act,PLC-gamma1 inh,AHR act cf,PXR counter
COc1ccc(CCNC(=O)CC2Oc3ccc(Cl)cc3NC2=O)cc1OC (stereo not given),0,98,0,0,0,0,0,46
CC1=C(C(=O)N2CCOCC2)CC(CC(=O)NCc2cccc3ccccc23)C(=O)N1Cc1ccccc1 (stereo not given),0,-,-,0,-,0,-,-
Cc1cc(C)c2sc(NC(=O)C3CC3)nc2c1,0,106.0,0,0,0,0,117.5,58.7
O=c1cc(N2CCN(c3cccc(Cl)c3Cl)CC2)[nH]c(=O)n1C1CCCCC1,0,-,-,0,-,0,-,-
O=C(C[n+]1cc(Br)cc2ccccc21)c1ccc(Br)cc1,0,100.8,0,0,0,0,112.1,30.5
COc1cc(NC(=O)c2ccccc2)c(OC)cc1NC(C)=O,0,85.7,0,0,0,0,113.1,10.8
O=S(=O)(Cc1ccccc1)N1CCCc2ccccc21,0,124.6,0,0,0,0,113.9,80.1
O=C(NCc1ccncc1)C1Cc2c(-c3ccccc3Oc3ccccc3)ccnc2O1 (stereo not given),0,-,-,0,-,0,-,-
CCC(=O)Nc1cc(OC)c(NC(=O)c2ccccc2)cc1OC,0,81.9,0,0,0,0,108.8,-
Cc1ccc(C)c2sc(NC(=O)C3CC3)nc12,0,91.8,0,0,0,0,121.2,-
Nc1[nH]c(C(=O)c2ccccc2)c(-c2ccccn2)c1C(=O)c1c[nH]c2ccccc12,0,-,-,0,-,0,-,-
Cc1oc(-c2cccc(Cl)c2)nc1CS(=O)(=O)CC(=O)NCc1ccco1,0,0,0,0,0,0,-,-
O=C(N/N=C/c1cccc([N+](=O)[O-])c1)c1c[nH]c2ccccc12,0,97,0,0,0,0,140,19
Fc1ccccc1/C=N/n1cc(-c2ccccc2)[nH]c1=S,0,86.6,0,0,0,0,112.5,45.0
CCOC(=O)c1sc(Nc2nc3c(OC)cccc3s2)cc1C,0,108,0,0,0,0,88,61
CCn1c(SCC(=O)N2CCCc3ccccc32)nc2ccccc2c1=O,0,0,0,0,0,0,-,-
COC(=O)[C@]12C[C@H](CC(=O)NCC3CCCCC3)C(=O)N(CCc3ccc(OC)c(OC)c3)C1=C[C@H](C(C)C)O[C@@H]2C1CC1,0,-,-,0,-,0,-,-
Clc1ccccc1-c1nc(-c2ccc(Br)o2)no1,0,100.5,0,0,0,0,108.2,42.8
COCC(=O)Nc1c(C(=O)Nc2ccc3c(c2)OCO3)oc2ccccc12,0,134.4,0,0,0,0,100.0,47.8
Cc1nc2ccccn2c1C(=O)N/N=C/c1ccc2c(c1)OCO2,0,0,0,0,0,0,-,-
Cc1cccc(NC(=O)c2cc(=O)[nH]c3ccccc23)c1,0,89,0,0,0,0,90,11
Cc1ccc2nc(N/N=C/c3ccco3)cc(C)c2c1,0,121,0,0,0,0,177,23
CN(C)S(=O)(=O)c1ccc(Cl)c(C(=O)NC2=NCCS2)c1,0,0,0,0,0,0,-,-
COc1cccc(C2CC=C(C(=O)O)CN2S(=O)(=O)c2ccc(C)cc2)c1 (stereo not given),0,-,-,0,-,0,-,-
